Results as given in PubChem BioAssay (Tox21).
Where “and” joins values, the source holds several entries; their conditions need not be identical. Equal entries are not always repeated. Records with an inconclusive call do not appear. Entries that show only a call come without a potency. A structure can be active in one record and inactive in another. Calls of active or inactive are those of the source. Calls follow the shape of the dose curve; as a rule, active = well fitted curve in the direction sought with a large enough effect in the repeat runs; inconclusive = weak or mixed curves; inactive = no such curve, though single readings can be large; an effect the other way counts as inactive or inconclusive.

Key:
[1] = A CellTox Green Cytotoxicity Assay to monitor cytotoxicity in HepG2 cells - 0 hour (AID 1224882); also: nearly all actives have a fitted effect of over 35% in size; also: potency is read from the fitted curve at half-maximal effect
Summary of the method: (§1)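 Cells and non-lytic dye reagent are dispensed together (600 HepG2 cells/well) and incubated 5 h before DMSO compound transfer. Kinetic fluorescence is then recorded in the same wells during 40 h at 37 C.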

[2] = A CellTox Green Cytotoxicity Assay to monitor cytotoxicity in HepG2 cells - 32 hour (AID 1224883); also: nearly all actives have a fitted effect of over 50% in size; also: potency is read from the fitted curve at half-maximal effect
Summary of the method: as §1

[3] = A CellTox Green Cytotoxicity Assay to monitor cytotoxicity in HEK293 cells - 8 hour (AID 1224884); also: nearly all actives have a fitted effect of over 35% in size; also: potency is read from the fitted curve at half-maximal effect
Summary of the method: (§2)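 Cells (HEK293, 600/well) and dye reagent are dispensed together. After 5 h at 37 C, 23 nL compound is pinned in. Plates stay at 37 C for 40 h with fluorescence read at 0h, 8h, 16h, 24h, 32h and 40h.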

[4] = qHTS RealTime-Glo MT Cell Viability Assay in HepG2 cells - 16 hour (AID 1224885); also: nearly all actives have a fitted effect of over 50% in size; also: potency is read from the fitted curve at half-maximal effect
Summary of the method: (§3)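 Tox21 10K library screened in qHTS format on HepG2 cells carrying RealTime-Glo reagents. Compounds were added after a 5 h preincubation, and the luminescent signal from continuous culture was measured repeatedly during 40 h treatment.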

[5] = qHTS RealTime-Glo MT Cell Viability Assay in HEK293 cells - 24 hour (AID 1224886); also: nearly all actives have a fitted effect of over 50% in size; also: potency is read from the fitted curve at half-maximal effect
Summary of the method: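 Luminescence generated by NanoLuc from substrate produced by living HEK293 cells served as the viability signal. Each value reflects the reading at its stated time point during continuous 40 h compound exposure at 37 C.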

[6] = qHTS RealTime-Glo MT Cell Viability Assay in HEK293 cells - 8 hour (AID 1224887); also: nearly all actives have a fitted effect of over 50% in size; also: potency is read from the fitted curve at half-maximal effect
Summary of the method: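 Real-time viability in HEK293: signal arises when living cells convert a prosubstrate for NanoLuc in the medium, so luminescence tracks viable cell number. Compound (23 nL, DMSO) added 5 h post-seeding; kinetic reads at 0–40 h, 37 C.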

[7] = A CellTox Green Cytotoxicity Assay to monitor cytotoxicity in HEK293 cells - 16 hour (AID 1224888); also: nearly all actives have a fitted effect of over 35% in size; also: potency is read from the fitted curve at half-maximal effect
Summary of the method: as §2

[8] = qHTS RealTime-Glo MT Cell Viability Assay in HepG2 cells - 0 hour (AID 1224889); also: nearly all actives have a fitted effect of over 50% in size
Summary of the method: as §3

[9] = A CellTox Green Cytotoxicity Assay to monitor cytotoxicity in HepG2 cells - 8 hour (AID 1224890); also: nearly all actives have a fitted effect of over 45% in size; also: potency is read from the fitted curve at half-maximal effect
Summary of the method: as §1

[10] = qHTS assay to identify small molecule antagonists of the estrogen receptor alpha (ER-alpha) signaling pathway using the BG1 cell line in the presence of 0.1 nM 17-beta-estradiol - cell viability counter screen (AID 1259241); also: nearly all actives have a fitted effect of over 40% in size; also: potency is read from the fitted curve at half-maximal effect
Summary of the method: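 In this screen, hormone-deprived VM7Luc4E2 cells were seeded at 4,000 per well, dosed with compound and 0.1 nM estradiol final, and incubated 22 hr at 37C and 5% CO2; fluorogenic live-cell protease signal reported viability.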

SMILES	Potency [1]	Potency [2]	Potency [3]	Potency [4]	Potency [5]	Potency [6]	Potency [7]	Potency [8]	Potency [9]	Potency [10]
CN(C)C(=O)COC(=O)Cc1ccc(OC(=O)c2ccc(N=C(N)N)cc2)cc1	inactive	inactive	inactive	inactive	inactive	inactive	inactive	inactive	inactive	
O=c1oc2cc(O)ccc2c2oc3cc(O)ccc3c12	inactive	inactive	inactive	inactive	21 µM (active)	16.7 µM (active)	inactive	inactive	inactive	inactive
C=CC(C)(CCC=C(C)C)OC=O (stereo not given)	inactive	inactive	inactive	inactive	inactive	inactive	inactive	inactive	inactive	inactive
O=C(O)c1cc(N=Nc2ccc([N+](=O)[O-])cc2)ccc1O	inactive	inactive	inactive	inactive	inactive	inactive	inactive	inactive	inactive	
NC(=O)c1cccc([N+](=O)[O-])c1	inactive	inactive	inactive	inactive	inactive	inactive	inactive	inactive	inactive	inactive
CN(C)Cc1cc(C(C)(C)C)c(O)c(C(C)(C)C)c1	inactive	inactive	inactive	inactive	inactive	inactive	inactive	inactive	inactive	
COC(=O)c1ccccc1C	inactive	inactive	inactive	inactive	inactive	inactive	inactive	inactive	inactive	inactive
CN(C)c1ccc(C(=C2C=CC(=[N+](C)C)C=C2)c2ccc(N(C)C)cc2)cc1	inactive	10.9 µM (active) and 11 µM (active) and 19 µM (active)	inactive	21.8 µM (active) and 24.5 µM (active)	5.47 µM (active) and 7.76 µM (active) and 3.01 µM (active)	21.8 µM (active) and 43.6 µM (active)	inactive	inactive	inactive	8.59 µM (active) and 6.86 µM (active) and 5.31 µM (active)
O=C1c2ccccc2C(=O)N1SC1CCCCC1	inactive	24.5 µM (active)	inactive	38.9 µM (active)	34.6 µM (active) and 34.7 µM (active)	38.9 µM (active)	43.6 µM (active)	inactive		
O=C(O)Cc1ccccc1Nc1c(Cl)cccc1Cl	inactive	inactive	inactive	inactive	inactive	inactive	inactive	inactive	inactive	
C=CCn1c(=O)n(CC=C)c(=O)n(CC=C)c1=O	inactive	inactive	inactive	inactive	inactive	inactive	inactive	inactive	inactive	inactive
O=C(O)CCN(C1(C(=O)NO)CCCC1)S(=O)(=O)c1ccc(Oc2ccc(F)cc2)cc1	inactive	inactive	inactive	inactive	inactive	inactive	inactive	inactive	inactive	inactive
COc1cc(C)ccc1O	inactive	inactive	inactive	inactive	inactive	inactive	inactive	inactive	inactive	
Cc1c(C)c2c(c(C)c1O)CC[C@@](C)(CCC[C@H](C)CCC[C@H](C)CCCC(C)C)O2	inactive	inactive	inactive	inactive	inactive	inactive	inactive	inactive	inactive	inactive
C=CC(=O)OCCOC(=O)C=C	inactive	inactive	inactive	inactive	43.6 µM (active)	inactive	inactive	inactive	inactive	inactive
O=C1CCCCCCCCCCCCCCCO1	38.9 µM (active)	43.6 µM (active)	43.6 µM (active)	inactive	inactive	inactive	24.5 µM (active)	inactive	43.6 µM (active)	inactive
O=C(O)Cc1ccc2c(c1)C(=O)c1ccccc1CO2	inactive	inactive	inactive	inactive	inactive	inactive	inactive	inactive	inactive	inactive
Cc1cc(-n2nc3ccc(Cl)cc3n2)c(O)c(C(C)(C)C)c1	inactive	inactive	inactive	inactive	inactive	inactive	inactive	inactive	inactive	
Oc1c(I)cc(Cl)c2cccnc12	inactive	inactive	inactive	inactive	34.6 µM (active) and inactive	inactive	inactive	inactive	inactive	
CC(C)OC(=O)C(O)(CC(=O)O)CC(=O)O	inactive	inactive	inactive	inactive	inactive	inactive	inactive	inactive	inactive	inactive

SMILES	Potency [1]	Potency [2]	Potency [3]	Potency [4]	Potency [5]	Potency [6]	Potency [7]	Potency [8]	Potency [9]	Potency [10]
CCCCCCCCCCOC(=O)c1ccccc1C(=O)OCCCCCCCC	inactive	inactive	inactive	inactive	inactive	inactive	inactive	inactive	inactive	
CCCCCCCCCCCC(=O)OCC(C)OC(=O)CCCCC(=O)O (stereo not given)	inactive	inactive	inactive	inactive	inactive	inactive	inactive	inactive	inactive	
CCCCOC(=O)CO	inactive	inactive	inactive	inactive	inactive	inactive	inactive	inactive	inactive	inactive
CCC(COC(=O)CCS)(COC(=O)CCS)COC(=O)CCS	inactive	inactive	inactive	inactive	inactive	inactive	inactive	inactive		
O=C(O)c1cc(-c2ccc(F)cc2F)ccc1O	inactive	inactive	inactive	inactive	inactive	inactive	inactive	inactive	inactive	inactive
Oc1ccccc1O	inactive	inactive	inactive	inactive	49.6 µM (active) and 24.5 µM (active)	inactive	inactive	inactive	inactive	
CCc1ccc(Br)cc1	inactive	inactive	inactive	inactive	inactive	inactive	inactive	inactive	inactive	inactive
Cc1cc(C(C)(C)C)cc(C)c1CC1=NCCN1	inactive	inactive	inactive	inactive	inactive	inactive	inactive	inactive	inactive	inactive
Clc1nnc(Cl)c2ccccc12	inactive	inactive	inactive	inactive	inactive	inactive	inactive	inactive	inactive	inactive
CC(N=C(NC#N)Nc1ccncc1)C(C)(C)C (stereo not given)	inactive	inactive	inactive	inactive	inactive	inactive	inactive	inactive	inactive	inactive
O=S(=O)(O)c1ccc(Nc2nc(Nc3ccc(/C=C/c4ccc(Nc5nc(Nc6ccc(S(=O)(=O)O)cc6)nc(N(CCO)CCO)n5)cc4S(=O)(=O)O)c(S(=O)(=O)O)c3)nc(N(CCO)CCO)n2)cc1	inactive	inactive	inactive	inactive	inactive	inactive	inactive	inactive	inactive	
CC(C)(C)c1ccc(C(O)CCCN2CCC(C(O)(c3ccccc3)c3ccccc3)CC2)cc1 (stereo not given)	inactive	5.35 µM (active)	21.3 µM (active)	7.56 µM (active)	5.35 µM (active)	8.49 µM (active)	13.4 µM (active)	inactive	15.1 µM (active)	
Clc1ccnc(Cl)n1	inactive	inactive	inactive	inactive	inactive	inactive	inactive	inactive	inactive	inactive
CCCCCCCC	inactive	inactive	inactive	inactive	inactive	inactive	inactive	inactive	inactive	inactive
c1cnccn1	inactive	inactive	inactive	inactive	inactive	inactive	inactive	inactive	inactive	inactive
Cc1c(F)c(N2CCNC(C)C2)cc2c1c(=O)c(C(=O)O)cn2C1CC1 (stereo not given)	inactive	inactive	inactive	inactive	inactive	inactive	inactive	inactive	inactive	inactive
CCCCCCCCCCCCCC[N+](C)(C)Cc1ccccc1	inactive	35.2 µM (active) and 15.1 µM (active) and 14.1 mM (active)	55.8 µM (active) and 21.3 µM (active) and 20 mM (active)	49.7 µM (active) and 21.3 µM (active) and 17.8 mM (active)	5.58 µM (active) and 6.74 µM (active) and 5.01 mM (active)	49.7 µM (active) and 20 mM (active)	44.3 µM (active) and 23.9 µM (active) and 20 mM (active)	inactive		
CC(C)(C)NSc1nc2ccccc2s1	inactive	inactive	inactive	inactive	inactive	inactive	inactive	inactive	inactive	inactive
CCCCCc1ccc(Cl)cc1	inactive	inactive	inactive	inactive		inactive	inactive	inactive	inactive	inactive
Cc1nc(-c2ccc(Cl)cc2)oc1COC(C)(C)C(=O)O	inactive	inactive	inactive	inactive	inactive	inactive	inactive	inactive		inactive
